Shown are actives, neighbours in structure and some others; about 3.5% of the full set was active somewhere.
TEAD-YAP inh = TEAD-YAP interaction inhibition; 640,000 compounds, 1.4% hits; inhibition, % at 9.12 µM; HEK-TIYL cells, TEAD-Gal4/YAP UAS-luciferase luminescence; AID 1259422; in the data active means inhibition above about 32%
GPR151 ag = activates the human receptor GPR151; 650,000 compounds, 1% hits; Q8TDV0; activation, % at 11.2 µM; PathHunter beta-arrestin GPR151 cells, luminescence; in the data active means activation above about 4.9%
FBW7 activator = activators of human E3 ligase FBW7. Q969H0. AlphaScreen FBW7–phospho-cyclin E peptide binding, activator screen. normalized activity (activation), % at 26.1 µM. 650,000 compounds, 0.13% hits. AID 1259310; in the data active means normalized activity above about 1.9%;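 further: purified mutant Fbw7 with reduced substrate affinity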
MITF inh = inhibitors of human MITF | AlphaScreen MITF homodimerization, bead proximity signal | inhibition, % at 2.6 µM | 650,000 compounds, 0.91% hits | AID 1259374; in the data active means inhibition above about 50%
Target sequence (O75030 whole entry, looked up): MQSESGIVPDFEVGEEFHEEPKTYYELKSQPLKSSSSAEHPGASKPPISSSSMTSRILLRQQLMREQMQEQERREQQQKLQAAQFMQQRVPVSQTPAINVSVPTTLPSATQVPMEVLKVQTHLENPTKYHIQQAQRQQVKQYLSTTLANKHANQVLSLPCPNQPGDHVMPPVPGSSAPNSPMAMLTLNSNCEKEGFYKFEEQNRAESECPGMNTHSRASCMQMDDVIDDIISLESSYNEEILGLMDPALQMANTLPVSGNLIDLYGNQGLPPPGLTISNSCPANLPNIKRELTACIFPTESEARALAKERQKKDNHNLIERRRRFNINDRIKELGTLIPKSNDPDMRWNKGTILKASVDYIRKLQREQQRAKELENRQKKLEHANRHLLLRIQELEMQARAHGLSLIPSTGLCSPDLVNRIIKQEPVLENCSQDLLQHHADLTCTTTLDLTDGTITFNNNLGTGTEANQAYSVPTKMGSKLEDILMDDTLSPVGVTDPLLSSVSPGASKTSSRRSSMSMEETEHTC
GPR151 confirm = confirmation of human GPR151 activators. AID 1508609. 6,700 tested, under 10 active. shares compounds with GPR151 ag. activation, % at 11.2 µM. GPR151 PathHunter beta-arrestin cells, luminescence, 90 min; % of EA-reagent control over plate median;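 active means mean percent activation across replicates above the confirmation screen cutoff of 4.91%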
GPR119 ag = activates human GPR119 in a GPR151 counter-screen; 6,700 compounds, 0.3% hits; GPR119 PathHunter beta-arrestin cells, luminescence, 90 min; 0 = compound-well median, 100 = enzyme-acceptor control; activation, % at 11.2 µM; shares compounds with GPR151 ag;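 active means mean percent activation in the counterscreen above 29.09%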;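 further: counterscreen on off-target GPR119 to flag nonselective hits from the GPR151 activator screen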
Numbers stand for hits; . = inactive; / = no result shown; ! = repeats disagree.

SMILES	TEAD-YAP inh	GPR151 ag	FBW7 activator	MITF inh	GPR151 confirm	GPR119 ag
CSc1ccccc1C(=O)NC1CC1	.	.	.	.	/	/
O=C(O)c1ccccc1CSc1ccccc1	.	.	.	.	/	/
CN1CCN(c2c(F)cc3c(=O)c(C(=O)O)cn(CCF)c3c2F)CC1	.	6.3!	.	.	.	.
CCN(c1ccccc1)S(=O)(=O)c1ccc(F)c(C(=O)Nc2ccc(OC)cc2)c1	.	8.7	.	.	.	.
CCOc1ccc(N2C(=O)/C(=C/c3ccc(C)o3)N(CC(=O)OC)C2=S)cc1	.	.	.	.	/	/
Cc1ccccc1C1C(C#N)=C(N)N(c2ncn[nH]2)C2=C1C(=O)CCC2 (stereo not given)	.	.	.	.	/	/
CCN(CC)c1ccc(/C=C2\C(=O)N(c3c(Cl)cc(Cl)cc3Cl)N=C2NC(=O)c2cccc([N+](=O)[O-])c2)cc1	.	.	.	.	/	/
CC(C)C(=O)Nc1ccc(NC(=O)C(C)C)nc1	.	.	.	.	/	/
O=C(Oc1ccc2c(-c3cc4ccccc4oc3=O)cc(=O)oc2c1)C1CC1	.	9.2	.	.	.	.
Nc1nnc(SCC(=O)OCC(=O)Nc2ccc(Br)cc2F)s1	.	6.2	.	.	.	.
CCOC(=O)c1sc2nc3c(c(-c4ccco4)c2c1N)CCCC3	.	.	.	.	/	/
Cc1c(=O)n(OCc2cccc(F)c2)c2ccccc2[n+]1[O-]	.	.	.	.	/	/
C=CCn1cnc2c(nnn2-c2cc(C)cc(C)c2)c1=O	.	9.4	.	.	.	.
CCOc1ccc(N2C(=O)CC(N(CCc3ccc(OC)cc3)C(C)=O)C2=O)cc1 (stereo not given)	.	.	.	.	/	/
Cc1ccc(N(CC(=O)NC2CC3CCC2C3)S(C)(=O)=O)cc1Cl (stereo not given)	.	.	.	.	/	/
COc1ccc(C(=O)/C=C/Nc2ccc(Br)cc2)cc1OC	.	.	.	.	/	/
Cc1ccccc1C1CC(=O)Nc2cc3c(cc21)OCO3 (stereo not given)	.	6.0	.	.	.	.
COc1cccc(NC(=O)c2cnc(N3CCN(c4ncccn4)CC3)c3ccccc23)c1	.	.	.	.	/	/
COCCn1c(C)cc(/C=C2/C(=O)NC(=O)N(C3CCCCC3)C2=O)c1C	.	7.0	.	.	.	.
Cc1c(C(=O)Nc2sc3c(c2C(N)=O)CCC3)oc2ccccc12	.	.	.	.	/	/
CCC(C)C(=O)Nc1nc2c(s1)C(=O)CC(C(=O)N(C)Cc1nonc1C)C2 (stereo not given)	.	5.7	.	.	.	.
CC(=O)N1CCc2cc(Br)cc(S(=O)(=O)NC3CCCC3)c21	.	.	.	.	/	/
Cc1nc2ccccc2nc1CN1CCC2(CC1)CC2C(=O)N(C)Cc1cscn1 (stereo not given)	.	.	.	.	/	/
CCOC(=O)c1cccc(Nc2nc(-c3ccccc3)nc3ccccc23)c1	.	5.9	.	.	.	.
CCOC(=O)CN1C(=O)S/C(=C/c2ccc(-c3cccc(F)c3)o2)C1=O	.	.	.	.	/	/
SMILES	TEAD-YAP inh	GPR151 ag	FBW7 activator	MITF inh	GPR151 confirm	GPR119 ag
CC1Cc2ccccc2N1C(=O)Nc1ccc(F)cc1 (stereo not given)	.	5.5	.	.	.	.
O=C(CC1C(=O)NCCN1Cc1ccc(Cl)c(F)c1)NCCN1CCNC1=O (stereo not given)	.	.	.	.	/	/
Cc1ccc(C2=CC(c3ccc(Cl)cc3)n3nc(CCCO)nc3N2)cc1 (stereo not given)	.	.	.	.	/	/
CN1CCC(=C2c3ccccc3C=Cc3ccccc32)CC1	.	5.3!	.	.	.	.
Cc1sc(NC(=O)c2ccco2)c(CN2CCN(CCO)CC2)c1C	.	25	.	.	.	.
COc1c(C)cccc1C(=O)Nc1cccc(-c2nc3ncccc3o2)c1	.	7.4	.	.	.	.
COC(=O)c1cc(NC(=O)c2ccc(F)cc2)c(=O)n2c(=O)c3c(C)c(C)sc3[nH]c12	.	5.4	.	.	.	.
CCOC(=O)c1ccc(S(=O)(=O)Nc2c(C(=O)OCC)oc3ccccc23)cc1	.	.	.	.	/	/
CC(C)N(C)Cc1nnnn1CC(=O)N1CCN(c2ccccc2O)CC1	.	5.0	.	.	.	.
CCOc1cc(/C=C2/C(=N)N3N=C(CC)SC3=NC2=O)cc(Cl)c1OCCOc1cc(C)ccc1C	.	8.4	.	.	.	.
CCN(c1ccccc1C)S(=O)(=O)c1nnc(NC(=O)c2ccc(F)cc2)s1	.	10	.	.	.	.
COc1ccc(C2C=C(c3cccc(Br)c3)Nc3nnnn32)cc1OC (stereo not given)	.	.	.	.	/	/
Cc1onc(-c2ccccc2)c1C(=O)Nc1sc2c(c1C#N)CCC(C)C2 (stereo not given)	.	.	.	.	/	/
CCCC(O)(CCC)C(=O)NN(c1ccccc1)c1ccccc1	.	.	.	.	/	/
CCOc1c(S(=O)(=O)NCc2ccco2)ccc(Cl)c1Cl	.	6.3	.	.	.	.
CN(C(=O)c1ccc(F)cc1)c1ccccc1C(=O)NCc1ccccc1	.	9.0	.	.	.	.
COc1ccc(/C(C)=N/NC(=O)c2ccccc2Br)cc1	.	5.7	.	.	.	.
CC(C)n1cnc2c(NCc3ccccc3)nc(N3CCN(Cc4ccc5c(c4)OCO5)CC3)nc21	.	.	.	.	/	/
C/C(CCc1ccc2c(c1)OCO2)=N\N=C(/N)SC1CC(=O)N(c2ccccc2)C1=O (stereo not given)	.	6.1	.	.	.	.
CC(Sc1nnc(-c2ccncc2)o1)C(N)=O (stereo not given)	.	.	.	.	/	/
CC(C)c1nnc(-c2cc3ccccc3n2Cc2ccccc2)o1	.	5.6	.	.	.	.
COc1ccc(C2CC(c3ccccc3O)=NN2)cc1 (stereo not given)	.	.	.	.	/	/
CC(N)(Cc1ccc(O)cc1)C(=O)O (stereo not given)	.	5.2!	.	.	.	.
CCOC(=O)CN(c1ccccc1Cl)S(=O)(=O)c1ccc(F)cc1	.	22.7	.	.	.	.
COc1ccccc1CNc1nc2ccccc2n1CCN1CCOCC1	.	.	.	.	/	/
SMILES	TEAD-YAP inh	GPR151 ag	FBW7 activator	MITF inh	GPR151 confirm	GPR119 ag
CCOC(=O)C1=C(C)N=c2s/c(=C\c3ccc(C(C)C)cc3)c(=O)n2C1c1ccc(C(C)C)cc1 (stereo not given)	.	.	.	.	/	/
CN(CCOc1ccccc1)Cc1nc(-c2ccccc2)no1	.	9.5	.	.	.	.
O=C(c1ccc2c(=O)n(Cc3ccc(Cl)cc3)c(=S)[nH]c2c1)N1CCN(Cc2ccc3c(c2)OCO3)CC1	.	.	.	.	/	/
O=C(CN1c2cccc3cccc(c23)S1(=O)=O)Nc1ccc(Br)cc1F	.	7.1	.	.	.	.
Cc1cccn2c(CN[C@@H]3CCCC[C@H]3c3ccccc3)c(C(=O)N3CCOCC3)nc12	.	5.0	.	.	.	.
C=CCn1c(SC(C)C(=O)NC(N)=O)nnc1-c1ccc(C(C)(C)C)cc1 (stereo not given)	.	8.2	.	.	.	.
COc1ccc(C(=O)N2CCN(Cc3ccc(OC)c(Br)c3)CC2)cc1	.	.	.	.	/	/
c1ccc(CNCC23CC4CC(CC(C4)C2)C3)cc1	.	.	.	.	/	/
O=C(c1ccccc1F)N1CCN(Cc2ccc(Br)cc2)CC1	.	.	.	.	/	/

From PubChem
